# Reference: ChEMBL document CHEMBL3988442, “University of Dundee, Small-Polar-MMV Screening Library” (2021)
# Tests used:
# [1] = molecular target: T1, Aspartate--tRNA(Asp/Asn) ligase (Mycobacterium tuberculosis (strain ATCC 25618 / H37Rv)) (UniProt P9WFW3); test: Assay for Asp RNA synthetase-1 from Mycobacterium tuberculosis; format: functional; parameters: scale not given: direction of the effect not stated beside the values; conditions: 30 µM; note: in the data most compounds retested in dose-response had high values
# T1 sequence (whole entry): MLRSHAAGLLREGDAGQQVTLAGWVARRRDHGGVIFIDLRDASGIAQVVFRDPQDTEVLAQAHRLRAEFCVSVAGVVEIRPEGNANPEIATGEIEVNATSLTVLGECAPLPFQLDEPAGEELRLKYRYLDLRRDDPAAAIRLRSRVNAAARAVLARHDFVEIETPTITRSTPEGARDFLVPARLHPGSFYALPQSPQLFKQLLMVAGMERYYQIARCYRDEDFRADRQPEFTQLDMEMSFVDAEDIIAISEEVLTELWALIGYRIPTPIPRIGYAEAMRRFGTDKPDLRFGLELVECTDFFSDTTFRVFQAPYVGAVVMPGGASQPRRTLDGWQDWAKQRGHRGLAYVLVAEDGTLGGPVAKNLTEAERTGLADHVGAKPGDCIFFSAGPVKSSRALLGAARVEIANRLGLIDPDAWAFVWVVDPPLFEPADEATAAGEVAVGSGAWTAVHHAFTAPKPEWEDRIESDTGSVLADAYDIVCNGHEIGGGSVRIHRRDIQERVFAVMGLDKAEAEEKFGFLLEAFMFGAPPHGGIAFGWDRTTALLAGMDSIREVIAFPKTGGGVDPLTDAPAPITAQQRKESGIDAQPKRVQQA
# [2] = molecular target: Shiga toxin 2 (Escherichia coli O157:H7) (UniProt P09385+P09386); test: E. coli 0.157:H7 Shiga Toxin SOP - stx2 screening assay; format: functional; parameters: scale not given: direction of the effect not stated beside the values; conditions: 30 µM
Structure (SMILES),Percent Effect [1],Percent Effect [2]
CSc1ccc(CNC(c2ccccc2)c2nccn2C)cc1 (configuration not stated),3.61%,-1.22%
Cc1nccn1-c1cccc(C2CCCN2S(=O)(=O)c2cn(C)cn2)n1 (configuration not stated),12.1%,45.9%
O=C1CC(c2ccsc2)c2c(n(C3CCOCC3)[nH]c2=O)N1 (configuration not stated),-2.53%,-30.3%
Cn1ncc2c1NC(=O)CC2c1ccccc1Cl (configuration not stated),1.14%,6%
Cn1ccnc1CN1CC[C@@H](NS(C)(=O)=O)[C@@H]1Cc1cccnc1,-0.168%,-4.31%
CC(C(=O)N1CCCN(c2ncccc2C#N)CC1)n1ccnc1 (configuration not stated),-0.45%,24%
CC1c2ncc(COc3cccnc3)n2CCN1C(=O)Cc1ccco1 (configuration not stated),-1.45%,-2.51%
CCOC1COC2(CCN(Cc3ccc4c(c3)OCO4)CC2)C1 (configuration not stated),-3.53%,-2.45%
O=C(NCc1ccccn1)Nc1cc(C(F)(F)F)c[nH]c1=O,1.37%,-24.9%
O=C1[C@@H]2CCN(Cc3ccoc3)C[C@@H]2OCCN1Cc1cccnc1,-0.368%,-11.5%
Cc1cc(NC(=O)CCN(CC2CCOC2)C2CC2)no1 (configuration not stated),-6.8%,-16.3%
c1cnnc(NCC2CN(CCN3CCCCC3)CCO2)c1 (configuration not stated),-4.13%,-5.19%
CC[C@@]1(O)CCN(C(=O)c2ccc(-c3cccc(F)c3)cc2)C[C@H]1O,3.54%,5.77%
CC(C(=O)N1CCCN(Cc2ccc(C#N)cc2)CC1)n1ccnc1 (configuration not stated),-0.834%,29.9%
Cc1n[nH]c(C)c1NC(=O)CN1CCOC(Cn2cccn2)C1 (configuration not stated),-0.605%,31.6%
O=C(NC1CC1)c1cc(NC(=O)N2CCCC(O)C2)ccc1Cl (configuration not stated),-0.137%,-38.6%
CC(C(=O)NCc1ccnc(N2CCCC2)c1)n1cncn1 (configuration not stated),-2.83%,27.3%
CCc1nnc2n1CCN(CC(=O)Nc1cc(C(C)(C)C)nn1C)C2,0.589%,28.9%
c1ccc(OCc2nnc3n2CCN(CC2CCOCC2)C3)nc1,10.1%,7.95%
CCc1n[nH]c(C2CN(Cc3nnc(C4CC4)n3C)CCO2)n1 (configuration not stated),-0.577%,9.55%
COc1ccc(CN2CCCC(Cn3nc(C)nc3C)C2)cc1F (configuration not stated),0.335%,-1.86%

Structure (SMILES),Percent Effect [1],Percent Effect [2]
CN(C)Cc1ccnc(C2CCCN2Cc2ccncc2)n1 (configuration not stated),-3.02%,-14.5%
COc1cc2cc(C(=O)O)n(C)c2c(OC)c1OC,-3.95%,1.12%
O=C(Cc1c[nH]c2ccccc12)N1CCC(Nc2cccnn2)CC1,1.83%,-4.79%
Cc1ccc(CC(=O)N2CCCCC2c2nc(C)cs2)cn1 (configuration not stated),-2.2%,1.25%
CN(CCC(F)(F)F)C(=O)C1CCCN1C(=O)OC(C)(C)C (configuration not stated),4.8%,-21.4%
CN(C)S(=O)(=O)c1ccc(CN2CCCC2c2ccc[nH]2)o1 (configuration not stated),-3.62%,8.06%
Cc1nc(N2CCN(C(=O)c3ccccc3)CC2)c2c(n1)c(C)nn2C,-3.51%,-31%
CN(Cc1nccn1CC(F)(F)F)C(=O)c1cccc(C#N)c1,1.68%,-1.08%
COc1ccc(Cl)cc1C(=O)N1CCCC(n2nc(C)nc2C)C1 (configuration not stated),-5.94%,7.05%
CCN(c1ccc(C(=O)NCCCN2CCCC2)cc1)S(=O)(=O)CC,2.52%,-46.4%
c1ccc(OC[C@]23COC[C@H]2CN(c2ncccn2)C3)nc1,1.95%,-23.2%
CCS(=O)(=O)N1CCC2(CC(=O)N(c3cccc(C)c3)C2)C1 (configuration not stated),2.82%,-11.5%
O=C(c1cc(Cl)c2c(c1)OCO2)N1CCN(c2nccs2)CC1,-0.23%,-4.3%
CCc1ccc(S(=O)(=O)Nc2cn(C)cc(Br)c2=O)cc1,-3.18%,-8.3%
CCn1cc(NC(=O)C2CCN(CC(=O)N3CCOCC3)CC2)cn1,-3.23%,21.6%
O=C(Nc1ncn(CC(=O)N2CCCCCC2)n1)C1CCCO1 (configuration not stated),-0.233%,29.5%
CCOC(=O)N1CCN(c2nc(NC)c3ccccc3n2)CC1,-2.29%,-9.78%
COc1cc(CN(C)C(=O)NCCC2CCCO2)ccc1SC (configuration not stated),-3.98%,-6.71%
c1cnnc(NCC2CN(Cc3cccc4c3OCCO4)CCO2)c1 (configuration not stated),-1.18%,-1.74%
Cc1csc(NC(=O)CN(C)CC2CCCN2c2cccnn2)n1 (configuration not stated),3.48%,-23.1%
